M1 antagonist: antagonists of rat M1 muscarinic receptor | CHO-M1 cells, Fluo-4 calcium, ACh EC80 antagonist mode; active compounds read low | B-score at 10 µM | 3.4% of 64,000 active | AID 628;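 active = calcium fluorescence response, raw or row-and-column corrected B-score, differing from the plate sample mean either way at a set confidence level, mostly lower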
Target sequence (P08482 whole entry, looked up): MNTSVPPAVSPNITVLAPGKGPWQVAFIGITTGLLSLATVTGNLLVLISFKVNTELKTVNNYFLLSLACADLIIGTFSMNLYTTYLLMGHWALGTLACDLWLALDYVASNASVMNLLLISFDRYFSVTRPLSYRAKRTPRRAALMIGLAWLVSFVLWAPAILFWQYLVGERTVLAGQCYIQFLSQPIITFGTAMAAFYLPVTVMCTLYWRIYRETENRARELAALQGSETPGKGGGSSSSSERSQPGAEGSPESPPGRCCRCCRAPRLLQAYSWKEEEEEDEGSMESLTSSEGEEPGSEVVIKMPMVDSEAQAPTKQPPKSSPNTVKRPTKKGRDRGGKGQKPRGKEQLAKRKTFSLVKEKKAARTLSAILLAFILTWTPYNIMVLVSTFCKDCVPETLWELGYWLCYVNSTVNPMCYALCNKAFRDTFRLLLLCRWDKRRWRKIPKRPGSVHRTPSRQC
Autofluor 339: intrinsic fluorescence of library compounds, ex339/em460 – biochemical, MLSMR library, data from DPM-DC assay, artefact control, profiling panel; compound autofluorescence, ex339/em460 nm, NADH buffer; active compounds read high; 1 = no-compound wells, NADH background; fluorescence fold increase at 10 µM; 5.5% of 65,000 active; AID 709;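 active = at 10 µM, mean starting fluorescence two-fold or more over control wells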;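 also: signal is the first read of a kinetic run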
A340 absorber: absorbance at 340 nm; compound absorbance at 340 nm, fold over control; fold change at 10 µM; 65,000 tested, under 10 active; AID 708;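 active = at 10 µM dose, initial 340 nm absorbance at least 2 fold that of control wells; inactive = change under 2 fold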;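 also: initial absorbance extrapolated from kinetic A340 decline of NADH oxidation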
NADH enzymes: inhibitors of enzymes used to reach an NAD/NADH endpoint. coupled PK/LDH NADH assays, four targets. IC50, µM (series often up to 10 µM), inactives show at the top dose inhibition. 0.02% of 65,000 active;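 active = single-dose screening hits from any of four coupled enzyme assays that gave an IC50 when retested across doses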;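 also: the DPM-DC format reads NADH fluorescence rather than 340 nm absorbance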
Htt clearance: mutant huntingtin protein clearance; HeLa Exon1htt(103Q)mCFP, aggregate imaging; zero = plate's median compound well; inhibition, % at 1.5 µM; 0.42% of 47,000 active; AID 853;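 active = inhibition of aggregate fluorescence above about 70%, also judged a hit by eye on the cell image, limit read from the data, passing the limit was not always enough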;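 also: cells exposed to compound for three days before fixation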
M1 agonist: activates the M1 muscarinic receptor. CHO-M1 cells, Fluo-4 calcium fluorescence, agonist mode; active compounds read high. B-score at 10 µM. 3% of 64,000 active. AID 626;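 active = fluorescence rise, raw or as B-score row- and column-corrected plate score, outside the 99.7% band of its plate's samples, either direction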
M1 antag conf: M1 muscarinic receptor (rat) antagonism, confirmed; calcium response (max-min fluorescence) at 10 µM; CHO-M1 cells, Fluo-4 calcium, ACh EC80 antagonism; active compounds read low; AID 677; 43% of 1,700 active; shares compounds with M1 antagonist;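 active = calcium response below the same-plate mean of wells given acetylcholine alone at its 80%-effect dose, minus 3 SD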;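 also: raw fluorescence intensity difference in arbitrary instrument units and not normalized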
mGluR4 antag: mGluR4 (human) activity, M1 antagonist secondary assay; 0.9% of 1,700 active; CHO-mGluR4 calcium flux, Fluo-4 fluorescence, glutamate EC80; active compounds read low; shares compounds with M1 antagonist; fluorescence response (max-min) at 10 µM; AID 678;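 active = fluorescence response below the plate's average for near-maximal glutamate wells, less 3 SD of those wells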;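 also: raw unnormalized fluorescence span taken in the window right after glutamate addition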
Active calls of the source: *; x = no result given. Sampled rows, rich in hits. Any-hit rate of the full collection: about 9.3%.

SMILES	M1 antagonist	Autofluor 339	A340 absorber	NADH enzymes	Htt clearance	M1 agonist	M1 antag conf	mGluR4 antag
O=C1NCCCc2nc(Oc3ccccc3)sc21	-3.27*	1.09	1.01	1.0%	x	-0.51	623	228
COC(=O)c1ccccc1NC(=O)CN1CCN(C23CC4CC(CC(C4)C2)C3)CC1	-10.7*	1.11	1	3.0%	x	-0.0402	393*	229
Cn1cc(CC(=O)NCCCN2CCCC2=O)c2ccccc21	0.000932	1.02	1.07	9.0%	x	0.858	x	x
OC(CCN1CCCCC1)(c1ccccc1)c1ccccc1	-12.3*	1	0.99	2.0%	x	1.91	22.6*	244
c1ccc2c(c1)C(=NCC1CCCO1)NC2=NCC1CCCO1 (configuration not stated)	0.607	1.16	1.05	2.0%	10.3	0.322	x	x
CC(=O)C1=C(C)Nc2ncnn2C1c1ccc(Cl)cc1Cl (configuration not stated)	0.439	1.07	1.08	10.0%	43.8	-0.0601	x	x
COC(=O)c1ccc(Oc2nc(N3CCCCC3)nc(N3CCOCC3)n2)cc1	-2.33*	1.12	1.02	3.0%	-70.5	-0.922	457	186
COc1cccc(-c2cnc(NCc3cc(Cl)ccc3O)n2C)c1	-5.05*	1.1	0.97	5.0%	x	-1.53	359*	185
CCOc1ccccc1NC(=O)CN(c1ccc(C)cc1)S(=O)(=O)c1c(C)n[nH]c1C	-2.39*	1.07	1.01	4.0%	-11.8	-1.18	530	242
COc1ccccc1CN(Cc1cc2cc(C)ccc2[nH]c1=O)Cc1nnnn1CC1CCCO1 (configuration not stated)	-0.545	1.18	1.02	7.0%	-30.1	0.623	x	x
CCN(CC)c1ccc(-c2nc3cnccc3n2C)cc1	-13.7*	2.51*	1.24	18.0%	x	0.141	63.9*	253
CCOc1ccc(S(=O)(=O)n2c(C)nc3ccccc32)cc1	-2.57*	1.04	0.99	1.0%	x	-0.0734	202*	243
Cc1ccc(Cn2c(C(=O)NCCCN3CCOCC3)cc3sccc32)cc1	-3.23*	1.04	0.99	3.0%	x	-0.572	510*	267
CCCC1COC(Cn2cncn2)(c2ccc(C)cc2)O1 (configuration not stated)	-12.9*	1.04	1.04	3.0%	x	1.24	667	245
CCN(CCCNC(=O)c1c(C)cc(=O)oc1C)c1cccc(C)c1	-2.95*	1.12	1.2	13.0%	x	-0.205	522*	266
C=C(C)COc1ccc2c(C)c(CC(=O)OC)c(=O)oc2c1C	-1.97*	3.84*	1.09	1.0%	x	-1.19	641	225
CN(C(=O)Cn1c(=O)n(CCCCC(=O)NC2CCCC2)c(=O)c2ccccc21)C1CCCCC1	0.473	1.04	1	3.0%	0.8	0.564	x	x
CC1CCN(Cc2ccc(NC(=O)CC3Oc4ccccc4NC3=O)cc2)CC1 (configuration not stated)	-11.1*	1.08	1.01	1.0%	-12.4	-0.703	23.9*	229
N#CC1=C(N)C(C#N)(C#N)[C@H](c2ccncc2)[C@H]2CN(C(=O)OCc3ccccc3)CC=C12	0.446	1.33	1.06	3.0%	x	-0.701	x	x
COc1cccc(-c2nc(CS(=O)(=O)CC(=O)NCCCOC(C)C)c(C)o2)c1	0.095	1.17	1	5.0%	-46.0	0.276	x	x
O=S(=O)(c1ccc2c(c1)OCCO2)N1CCC(O)(c2ccc(Cl)cc2)CC1	-8.69*	1.12	0.95	6.0%	-26.8	-0.658	475*	260
CCCCS(=O)CC(COCc1ccccc1)OC(=O)CSc1nc(C)cc(C)n1 (configuration not stated)	0.109	1.11	1.01	5.0%	x	-0.0142	x	x
Cc1ccc(S(=O)(=O)N2CCC(C(=O)N3CCC[C@H]3C(=O)NCc3ccccc3)CC2)cc1	0.672	1.07	1	1.0%	x	-0.277	x	x
CCN(CC)c1ccc(NC(=O)c2cccnc2)cc1	x	x	x	x	2.4	x	x	x
CCC(c1nnnn1C(C)(C)C)N1CCN(c2cc(Cl)ccc2C)CC1 (configuration not stated)	-0.293	1.03	0.99	7.0%	x	0.592	x	x
SMILES	M1 antagonist	Autofluor 339	A340 absorber	NADH enzymes	Htt clearance	M1 agonist	M1 antag conf	mGluR4 antag
O=C(C(Cc1ccccc1)n1cccc1)N1CCN(Cc2ccccc2)CC1 (configuration not stated)	-16.4*	1.06	1	2.0%	x	0.244	18.2*	196
CC1CCCN(C(C(=O)Nc2ccc3c(c2)OCO3)c2ccccc2)C1 (configuration not stated)	-4.97*	1.05	1.03	1.0%	x	0.156	479*	253
COc1cccc(-c2nc(CS(=O)(=O)CC(=O)NCCCN3CCc4ccccc4C3)c(C)o2)c1	-1.83*	1.12	1.02	3.0%	-19.0	-1.99	419	202
COc1ccccc1CNS(=O)(=O)c1cccc(S(=O)(=O)N2CCOCC2)c1	-4.68*	1.04	0.99	2.0%	10.1	1.31	605	209
CCOC(=O)N1CCC(NC(=O)CN2C(=O)C(CC)Oc3ccc(C)cc32)CC1 (configuration not stated)	-5.72*	1.02	0.96	6.0%	x	-0.43	665	204
Cc1cc(C)n(C(=O)C(C)N2C(=O)c3ccccc3C2=O)n1 (configuration not stated)	-1.07	1.13	1.03	4.0%	x	2.04	x	x
Cc1ccc(C(=O)C2CCN(CC(=O)Nc3ccc4c(c3)OCCO4)CC2)cc1	-0.0292	1.05	0.99	5.0%	-3.3	0.662	x	x
CCOc1ccccc1N1Cc2cc(C)c(C)cc2C1	-1.53*	1.02	1	3.0%	6.2	-0.0415	655	231
O=S(=O)(c1ccc2c(c1)nc(COc1ccc(Cl)cc1)n2CC1CCCO1)N1CCOCC1 (configuration not stated)	-0.214	1.06	1.03	2.0%	-51.4	-1.23	x	x
N#C/C(=C\c1cn[nH]c1-c1ccccc1)C(=O)NC1CCCCCC1	x	x	x	x	-22.5	x	x	x
CCOC(=O)c1cnc(SCc2nc(N)nc(Nc3ccc(C)cc3)n2)nc1N	0.372	1.16	1.08	7.0%	16.4	-0.824	x	x
CCCCC(c1nnnn1C1CCCC1)N1CCN(C2CCCC2)CC1 (configuration not stated)	-0.165	0.99	1	8.0%	x	0.003	x	x
CSc1nc2ccc(S(=O)(=O)N3CCOCC3)cc2s1	-4.66*	0.98	0.98	3.0%	x	-0.482	298*	167
Cc1ccc(S(=O)(=O)N2CCN(C(=O)N3CCOCC3)C2C)cc1 (configuration not stated)	-0.00255	1.11	1	2.0%	x	-0.189	x	x
COc1ccc(OC)c(CNC(=O)C2CCN(C(=O)N(C)C)CC2)c1	-3.04*	1.07	1.01	3.0%	x	-0.32	644	266
Cc1ccccc1C(=O)N1CCC(C(=O)Nc2ccc(F)cc2)CC1	-4.28*	1.08	1.02	6.0%	-14.2	0.192	502	184
O=C(CCN1CCC(c2ccccc2)C1)c1cccs1 (configuration not stated)	-5.06*	1.09	1.02	10.0%	x	0.0101	514	191

Compound activity deposited in PubChem by several laboratories.
